Here are results for 26 molecules from PubChem BioAssay (NCI).

SMILES strings stand for the structures. This is part of a sample that, as a whole, favours compounds with a hit. Of some 83,000 tested, about 20% had one in any assay.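 Percent growth is the endpoint: 0 to 100 indicates growth inhibition (40 means 60% inhibition), 0 means no net growth, and negative values indicate cell death.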 Unmarked numbers belong to inactive results. Activity calls are given as the source filed them. Rule for the calls: active = growth percent below 10; inactive = the rest.

The subject of this assay is HL-60(TB) leukemia. Description: NCI-60 one-dose screen, 48 h (100 = growth as untreated, 0 = no growth, -100 = all killed). As to conditions: 10 µM unless noted.
For the molecule `COc1ccc(S(=O)(=O)Nc2cc(/C=C\c3cc(OC)c(OC)c(OC)c3)cc(OC)c2OC)cc1OC`, the growth was 2.73% (active).
On to `CC(=O)N(CC(O)CO)c1c(I)c(C(=O)NCCO)c(I)c(C(=O)NCC(O)CO)c1I` (stereo unspecified), for which the growth is 92.2%.
For `COc1ccc(NC(=S)NNc2ccc(-c3ccc(OC)c(OC)c3)nn2)cc1`, the growth is 98.9%.
`Nc1c(C(=O)Nc2ccccn2)sc2nc3c(cc12)C(=O)CCC3`: the growth was 5.15% (active).
`Cc1ccc2[nH]c(=O)c3c(c2c1)OC(N)=C(C#N)C31c2cc(Br)ccc2-c2ccc(Br)cc21`: the growth is 85.7%.
Regarding `O=C(/C=C/c1cccnc1)c1ccccc1`, the growth was 89.8%.
Regarding `Cc1cc2c(-c3nc4ccccn4c3N)c(O)c(O)cc2c(O)c1-c1c(C)cc2c(-c3nc4ccccn4c3N)c(O)c(O)cc2c1O`, the growth was 9.95% (active).
Turning to `COc1ccc(C2CC(c3ccccc3)=NN2c2nc(C)c(C(C)=O)s2)cc1` (stereo unspecified), the growth was 101%.
In the case of `C[C@@H]1CC[C@@]2(OC1)O[C@H]1C[C@H]3[C@@H]4CC=C5C[C@@H](O[C@@H]6O[C@H](CO)[C@@H](O[C@@H]7O[C@@H](CO)[C@H](O)[C@H]7O)[C@H](O)[C@H]6O[C@@H]6O[C@@H](C)[C@H](O)[C@@H](O)[C@H]6O)CC[C@]5(C)[C@H]4CC[C@]3(C)[C@H]1[C@@H]2C` it was -84.1% (active); in that of `Nc1ncnc2c1C(c1ccc(Br)cc1)c1sc3c(F)cccc3c1O2` (stereo unspecified), 119%; in that of `COc1c(B(O)O)cc(C)cc1-c1nc2ccc3[nH]ncc3c2c2c1CCCC2`, 13.3%.
On to `O=c1c2cc(F)ccc2sc2c(NCCCNCCO)nc3ccc(F)cc3c12`, for which the growth was 54.6%.
For the molecule `O=C(CCCN1CCOCC1)Nc1ccc(Cn2nnc3c2C(=O)c2nnn(Cc4ccc(NC(=O)CCCN5CCOCC5)cc4)c2C3=O)cc1`, the growth was -7.47% (active).
In the case of `CCOC(=O)C1=C(CCl)NC(=O)NC1c1ccc2c(c1)OCO2` (stereo unspecified) it was 56.9%; in that of `Clc1ccc(C2CC(c3cccc(Nc4ccncc4)c3)=NN2c2ccc(Cl)cc2)cc1` (stereo unspecified), -45.3% (active); in that of `Cc1ccc(Cl)cc1N1CCN(C(=O)[C@@H]2C[C@@H]2c2ccc(F)cc2)CC1`, 69.9%.
Take `Nc1ncnc2[nH]c(=O)[nH]c12`: the growth was 140%.
Take `C=CCn1c(CN2CCN(c3cc4c(cc3F)c(=O)c(C(=O)O)cn4C3CC3)CC2)n[nH]c1=S`: the growth was 90.1%.
For the molecule `COc1ccc(-c2nc(N=Nc3c(O)[nH]c4ccccc34)nc(N3CCOCC3)c2C#N)cc1`, the growth is 90.5%.
`O=C(Nc1ccc(CN2CCOCC2)cc1)c1[nH]ncc1Nc1ncnc2sccc12`: the growth is -22% (active).
As for `CC(=O)c1nc2ccccc2n1CC(=O)c1cccc(Cl)c1`, the growth is -28.9% (active).
On to `CC1(C)CC(=O)C2=C(C1)Oc1nc(N)c(C#N)c(N)c1C2c1ccc(F)cc1` (stereo unspecified), for which the growth was 107%.
Turning to `CC(C)=CC/C=C(/C)[C@H]1CC[C@]2(C)[C@@H]1CC[C@@H]1[C@@]3(C)CC/C(=N/O)C(C)(C)[C@@H]3CC[C@]12C`, the growth is 5.9% [100 µM] (active).
In the case of `C=CC(C)(C)n1cc(C2=C(O)C(=O)C(c3cn(C(C)(C)C=C)c4ccccc34)=C(O)C2=O)c2ccccc21` it was 69.4%; in that of `Cc1cc(C#Cc2ccccc2)ccc1-n1c(/C=C/c2cc(O)ccc2O)nc2ccccc2c1=O`, -11.9% (active).
In the case of `Clc1ccc(I)c2ccccc12`, the growth is 98.1%.
